KKLEB cytotox – CF airway cell cytotoxicity counter-screen; AID 602141; hit rate 0.36% among 360,000; activity change (cytotoxicity), % at 5 µM; KKLEB CF airway cells viability, ATPlite luminescence, overnight; hits give low values; cells stimulated with P. aeruginosa culture filtrate;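 active = corrected activity change at or below -50% at 5 µM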
Peg3 promoter – Peg3 promoter activity inhibition. HeLa PEG-Prom luciferase reporter, luminescence, overnight. inhibition, % at 20 µM. hit rate 1.7% among 360,000;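 active = inhibition of at least 50% at 20 µM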
HIF-2a block – blocks HIF-2a reporter activity. 786-0 RCC cells HIF-2a reporter, luciferase luminescence, overnight. inhibition, % at 18.8 µM. hit rate 0.72% among 360,000. AID 624352;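 active = inhibition of the luminescence signal of 40% or more relative to plate controls, in a single-dose primary screen at 18.75 µM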
TWEAK-Fn14 inh – TWEAK-Fn14 signaling inhibition | TWEAK-stimulated Fn14 reporter cells, luciferase luminescence, 8 h | inhibition, % at 10 µM | hit rate 2% among 360,000; in the data active = inhibition above about 50%
CF NFkB block – cystic fibrosis NF-kB activation inhibition | KKLEB NF-kB-GFP reporter, PAF-induced, GFP fluorescence overnight | hit rate 0.86% among 360,000 | AID 588850 | inhibition, % at 5 µM;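 active = at least 50% inhibition at 5 µM, scaled per plate between neutral and stimulator controls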;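 note: PAF is a Pseudomonas aeruginosa culture filtrate used as stimulus; plate controls were PAF-stimulated DMSO wells for no effect and unstimulated DMSO wells for full effect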
TROY signal inh – blocks TROY-dependent signaling in reporter cells; Q293 LMP1-TROYcd NF-kB luciferase reporter, 4 h; inhibition, % at 10 µM; hit rate 0.98% among 360,000; AID 1347056;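 active = compounds whose plate-normalised and pattern-corrected inhibition of the luciferase reporter signal at the single screening dose is 50% or more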
Mdm2-MdmX confirm – Mdm2/MdmX (human) interaction inhibition, confirmed; inhibition, % at 8 µM; AID 504601; shares compounds with HIF-2a block; SaOS-2 split-luciferase Mdm2/MdmX complementation, luminescence; hit rate 99% among 740;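 active = mean inhibition of the luminescence signal across two replicates at or above 26 percent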
Target sequence (O15151 whole entry, looked up): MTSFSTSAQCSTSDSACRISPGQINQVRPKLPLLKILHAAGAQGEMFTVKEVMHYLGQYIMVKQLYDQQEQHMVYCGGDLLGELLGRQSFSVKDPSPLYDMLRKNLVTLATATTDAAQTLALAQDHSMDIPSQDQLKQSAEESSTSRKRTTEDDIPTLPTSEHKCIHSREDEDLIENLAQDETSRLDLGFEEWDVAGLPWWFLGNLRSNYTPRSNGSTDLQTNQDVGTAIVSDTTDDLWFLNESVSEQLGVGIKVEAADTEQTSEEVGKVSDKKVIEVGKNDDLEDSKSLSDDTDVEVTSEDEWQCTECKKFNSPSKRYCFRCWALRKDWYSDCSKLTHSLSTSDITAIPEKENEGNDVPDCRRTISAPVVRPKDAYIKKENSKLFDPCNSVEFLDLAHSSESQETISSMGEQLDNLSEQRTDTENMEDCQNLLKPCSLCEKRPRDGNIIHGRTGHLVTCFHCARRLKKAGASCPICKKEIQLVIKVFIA
Target sequence (Q00987 whole entry, looked up): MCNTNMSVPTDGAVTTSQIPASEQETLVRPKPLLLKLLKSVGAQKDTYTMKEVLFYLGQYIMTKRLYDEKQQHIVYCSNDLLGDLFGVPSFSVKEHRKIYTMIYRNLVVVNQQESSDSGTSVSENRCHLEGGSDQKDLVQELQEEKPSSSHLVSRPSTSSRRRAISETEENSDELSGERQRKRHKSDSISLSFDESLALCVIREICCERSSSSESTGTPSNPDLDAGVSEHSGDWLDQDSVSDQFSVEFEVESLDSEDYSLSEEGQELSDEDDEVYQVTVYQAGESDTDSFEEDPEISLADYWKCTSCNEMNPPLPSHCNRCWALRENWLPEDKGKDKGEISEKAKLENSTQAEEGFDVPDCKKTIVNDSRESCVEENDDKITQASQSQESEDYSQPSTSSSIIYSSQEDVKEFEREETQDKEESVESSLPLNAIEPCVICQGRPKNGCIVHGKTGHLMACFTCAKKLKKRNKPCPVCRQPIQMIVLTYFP
HIF-2a inh conf – HIF-2a inhibition, single concentration confirmation; shares compounds with HIF-2a block; inhibition, % at 18.8 µM; 786-0 RCC cells, HIF-2a luciferase reporter luminescence, overnight; hit rate 56% among 1,800;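 active = mean inhibition across four replicates of at least 40 percent at the single tested concentration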
HIF-1a counter – counter-screen for HIF-2a inhibitors: HIF-1a inhibition in MiaPaCa-2 cells; inhibition, % at 18.8 µM; AID 651589; hit rate 72% among 1,800; MiaPaCa-2 HIF-1a luciferase reporter, desferoxamine, overnight; shares compounds with HIF-2a block;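 active = mean inhibition of the reporter signal across four replicates at the single tested dose of 50% or more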
* hit, by the source's call. A selection: hits, their analogues and other compounds. The true share with any hit is near 4%.

Results for COc1cccc(C(=O)Nc2cccc(-c3nc4ncccc4o3)c2C)c1 ?
KKLEB cytotox: -0.4; Peg3 promoter: -75.6; HIF-2a block: -52.9; TWEAK-Fn14 inh: 8.8; CF NFkB block: -16.8; TROY signal inh: 26.6

Results for COc1cc2c3nnc(-c4ccc(F)cc4)c-3cn(Cc3ccccc3)c2cc1OC ?
KKLEB cytotox: 10.7; Peg3 promoter: 103.5*; HIF-2a block: -23.8; TWEAK-Fn14 inh: inactive; CF NFkB block: -347.9; TROY signal inh: -133.1; Mdm2-MdmX confirm: 103.2*

What do the screens show for `O=C(c1cc(-c2ccc3c(c2)OCO3)on1)N1CCN(c2ccc(F)cc2)CC1`?
KKLEB cytotox: -26.4; Peg3 promoter: 5.2; HIF-2a block: -9.7; TWEAK-Fn14 inh: -11.1; CF NFkB block: 14.7; TROY signal inh: -22.3

How did N#Cc1c(N2CCCC(O)C2)nc(N)c2c(N)nc3c(c12)CC(=O)N3C12CC3CC(CC(C3)C1)C2 (configuration not stated) do in these assays?
KKLEB cytotox: -3.8; Peg3 promoter: 40.8; HIF-2a block: 36.2; TWEAK-Fn14 inh: 76.1*; CF NFkB block: 58.1*; TROY signal inh: 11.4; Mdm2-MdmX confirm: 91.0*

What do the screens show for `NCCCC[C@@H]1NC(=O)[C@H](CCC(=O)O)NC(=O)c2cc([N+](=O)[O-])cc(I)c2OCC[C@@H](C(N)=O)NC1=O`?
KKLEB cytotox: -29.1; Peg3 promoter: -8.1; HIF-2a block: 9.5; TWEAK-Fn14 inh: 3.4; CF NFkB block: 6.8; TROY signal inh: 1.2

Results for COC(=O)CSc1nc2ccc(N)cc2s1 ?
KKLEB cytotox: 11.4; Peg3 promoter: -11.5; HIF-2a block: -4.5; TWEAK-Fn14 inh: 23.6; CF NFkB block: -16.4; TROY signal inh: -3.3

What do the screens show for `CCn1c(CCn2c3ccccc3c3ccccc32)n[nH]c1=S`?
KKLEB cytotox: -8.6; Peg3 promoter: -12.4; HIF-2a block: 10.2; TWEAK-Fn14 inh: 11.3; CF NFkB block: 11.1; TROY signal inh: -14.3

Results for CC1Cc2ccccc2N1c1ncnc(N)c1[N+](=O)[O-] (configuration not stated) ?
KKLEB cytotox: -16.9; Peg3 promoter: 17.3; HIF-2a block: 34.8; TWEAK-Fn14 inh: 93.4*; CF NFkB block: 84.7*; TROY signal inh: 68.0*; Mdm2-MdmX confirm: 102.5*

How did CCOc1ccc(N(CC(=O)Nc2ccc(C)c(C)c2)S(C)(=O)=O)cc1 do in these assays?
KKLEB cytotox: 9.1; Peg3 promoter: -234.2; HIF-2a block: -265.7; TWEAK-Fn14 inh: -14.6; CF NFkB block: -14.0; TROY signal inh: -65.6

How did O=C(N/N=C/c1ccc([N+](=O)[O-])s1)c1cccc(Br)c1 do in these assays?
KKLEB cytotox: -1.4; Peg3 promoter: 39.6; HIF-2a block: 12.0; TWEAK-Fn14 inh: 10.5; CF NFkB block: -4.6; TROY signal inh: -3.0; Mdm2-MdmX confirm: 63.2*

Results for COc1ccc([N+](=O)[O-])cc1NS(=O)(=O)c1cccc(C(=O)O)c1 ?
KKLEB cytotox: 2.7; Peg3 promoter: 5.5; HIF-2a block: 18.5; TWEAK-Fn14 inh: -1.1; CF NFkB block: 0.8; TROY signal inh: -1.2

What do the screens show for `CC#CC[N+](C)(C)CCCCCCCCCCCC`?
KKLEB cytotox: -45.2; Peg3 promoter: 58.5*; HIF-2a block: 51.8*; TWEAK-Fn14 inh: 19.8; CF NFkB block: 32.9; TROY signal inh: 44.9; HIF-2a inh conf: 38.7; HIF-1a counter: 71.8*

Results for COc1ccc(-n2nc3c(N4CCC(C(=O)NCc5cccc(C)c5)CC4)nnc(C)c3c2C)cc1 ?
KKLEB cytotox: -27.6; Peg3 promoter: 98.8*; HIF-2a block: 67.2*; TWEAK-Fn14 inh: -6.2; CF NFkB block: -23.0; TROY signal inh: 11.9; HIF-2a inh conf: 76.4*; HIF-1a counter: 80.1*
